Only some compounds are listed: those with a hit (about 12% of all), similar ones and a draw of the others.
BAZ2B inh = blocks human BAZ2B. Potency, µM (titrated, usually from 114 µM), usual class: inhibitors. 360,000 tested, 4.4% active. AlphaScreen BAZ2B-H3K14Ac peptide displacement. Q9UIF8. AID 504333; also: nearly all actives have a fitted effect of over 60% in size
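AlphaScreen luminescence quantifies BAZ2B engagement of H3K14Ac peptide; the protein and biotinylated peptide are both at 50 nM final, buffer PBS pH 7.4 with 0.01% Tween-20, all steps at room temperature.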
PLK1 PBD inh = blocks phosphopeptide binding to human PLK1 polo-box domain | P53350 | Plk1 PBD binding of FITC phosphopeptide, fluorescence polarization | Potency, µM, most hits filed as inhibitors | 360,000 tested, 2.8% active | AID 720504; also: series mostly up to about 57 µM; nearly all actives have a fitted effect of over 65% in size
Target sequence (P53350 whole entry, looked up, the tested form may be a part): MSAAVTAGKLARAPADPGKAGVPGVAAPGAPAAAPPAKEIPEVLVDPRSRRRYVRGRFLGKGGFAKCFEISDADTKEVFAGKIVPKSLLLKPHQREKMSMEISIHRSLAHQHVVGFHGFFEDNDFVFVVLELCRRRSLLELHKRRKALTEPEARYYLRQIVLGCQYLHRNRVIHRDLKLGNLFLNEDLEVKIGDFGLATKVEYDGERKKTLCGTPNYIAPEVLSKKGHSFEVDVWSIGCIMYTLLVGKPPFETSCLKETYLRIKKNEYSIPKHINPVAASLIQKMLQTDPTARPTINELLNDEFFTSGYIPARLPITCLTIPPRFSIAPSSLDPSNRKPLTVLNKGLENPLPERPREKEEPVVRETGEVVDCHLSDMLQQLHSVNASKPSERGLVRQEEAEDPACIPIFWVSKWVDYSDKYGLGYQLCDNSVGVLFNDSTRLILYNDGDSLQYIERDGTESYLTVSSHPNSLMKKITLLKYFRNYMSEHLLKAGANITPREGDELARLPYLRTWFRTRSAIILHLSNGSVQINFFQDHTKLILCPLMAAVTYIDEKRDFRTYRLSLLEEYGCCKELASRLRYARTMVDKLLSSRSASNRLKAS
G9a block = G9a (human) methyltransferase inhibition; Q96KQ7; G9a H3K9 monomethylation, AlphaScreen, 2 h; Potency, µM (series often up to 102 µM), actives largely listed as inhibitors; 350,000 tested, 8.8% active; AID 504332; also: nearly all actives have a fitted effect of over 75% in size
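G9a (20 nM) preincubated 15 min RT with compounds, then 500 nM biotinylated H3K9 peptide and 20 uM SAM added; 2 h RT reaction. Monomethyl-H3K9 product detected by AlphaScreen with anti-H3K9me1 antibody, streptavidin donor and anti-rabbit IgG acceptor beads.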
JMJD2A Tudor = inhibitors of human JMJD2A Tudor domain. O75164. AlphaScreen JMJD2A-Tudor / H3K4me3 peptide binding. Potency, µM (series often up to 114 µM), actives largely listed as inhibitors. 390,000 tested, 4.4% active. AID 504339; also: nearly all actives have a fitted effect of over 50% in size
HP1b binding inh = inhibitors of HP1-beta chromodomain binding to methylated histone tails | P83916 | Potency, µM (highest dose often 114 µM), most hits filed as inhibitors | AlphaScreen HP1-beta / biotin-H3K9me3 peptide binding | 390,000 tested, 0.56% active; also: nearly all actives have a fitted effect of over 70% in size
Target sequence (P83916 whole entry, looked up): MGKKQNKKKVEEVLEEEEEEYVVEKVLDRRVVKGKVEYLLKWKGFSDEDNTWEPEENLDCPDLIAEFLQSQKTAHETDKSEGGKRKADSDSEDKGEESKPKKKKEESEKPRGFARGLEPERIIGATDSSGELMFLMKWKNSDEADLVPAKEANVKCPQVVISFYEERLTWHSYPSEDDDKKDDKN
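AlphaScreen: HP1-beta (50 nM) preformed 30 min with biotin-H3(1-18)K9me3 peptide (50 nM) in PBS pH 7.4, 0.01% Tween-20. Compound added for 30 min at RT, then streptavidin donor/nickel chelate acceptor beads (10 ug/mL) for 30 min.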
PI5P4Ka inh = PI5P4K alpha (human) kinase inhibition; 330,000 tested, 1.2% active; AID 652105; PI5P4Kalpha enzyme, ADP-Glo luminescence, 60 min; hits give low values; max response, %; P48426; active = max response of -50% or lower; inconclusive = between -30% and -50%; inactive = -30% or higher; also: value at the top dose of about 77 µM
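PI5P4Kalpha ADP-Glo assay; 5 microM ATP final; 60 min RT reaction; HEPES pH 7.4/EGTA/CHAPS, 5% DMSO; controls lacking substrate or enzyme; luminescent end-point.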
Large screens that a line does not name were inactive; ! = repeats disagree. Unless noted, calls follow the shape of the dose curve; as a rule, active = well fitted curve in the direction sought with a large enough effect; inconclusive = small, poorly fitted or top-dose-only effect, or another doubt; inactive = no such curve, though single readings can be large; an effect the other way counts as inactive or inconclusive.

CC(C)(NC(=O)c1cc(Cl)c2ccccc2c1O)C(=O)O	G9a block 31.6µM
COc1cc2c3nnc(-c4ccc(F)cc4)c-3cn(Cc3cccc(F)c3)c2cc1OC	PLK1 PBD inh inconclusive, G9a block 45µM, JMJD2A Tudor inconclusive (no result: BAZ2B inh)
O=C(Cn1cnc2onc(-c3ccc(F)cc3)c2c1=O)Nc1cccc(C(F)(F)F)c1	none (no result: PLK1 PBD inh, PI5P4Ka inh)
O=C1CCN(Cc2ccccc2)C=C1c1ccc2ccccc2c1	PLK1 PBD inh inconclusive, JMJD2A Tudor 45µM (no result: BAZ2B inh, G9a block)
COc1ccc(C(=O)OCCCc2cc3ccccc3c(=O)o2)cc1	none
Cc1cc(=O)n2nc(-c3ccccc3)sc2c1C#N	PLK1 PBD inh 21.2µM, JMJD2A Tudor inconclusive
O=C1CC(c2ccccc2)CC(O)=C1C=Nc1ccccc1 (centres undefined)	PLK1 PBD inh 24µM, JMJD2A Tudor inconclusive, PI5P4Ka inh inconclusive
Clc1ccc(C=NN2CCCCCC2)cc1	JMJD2A Tudor 35µM (no result: BAZ2B inh, G9a block)
O=C1CC(C(=O)Nc2cc(Cl)ccc2Cl)n2ncnc2N1 (centres undefined)	G9a block 10µM
COc1cc2c(cc1OC)C(c1cc3cccc(C)c3[nH]c1=O)N(C(=O)c1ccco1)CC2 (centres undefined)	none (no result: PLK1 PBD inh, JMJD2A Tudor, HP1b binding inh, PI5P4Ka inh)
O=C1CCCc2[nH]c(-c3ccccc3)nc21	BAZ2B inh inconclusive (no result: G9a block)
CC1(c2ccc(Cl)cc2)NC(=O)N(CC(=O)Nc2ccc(N3CCCCC3)cc2)C1=O (centres undefined)	BAZ2B inh inconclusive, G9a block 50.1µM, JMJD2A Tudor inconclusive
Cc1nnc(N/N=C/c2ccc(-c3ccccc3F)o2)n1N	G9a block 40µM
COc1ccc(Br)cc1/C=N/N1CCN(Cc2ccccc2)CC1	BAZ2B inh 28µM, G9a block inconclusive, JMJD2A Tudor 40µM, HP1b binding inh inconclusive
COc1cc(/C=C(\C#N)C(N)=O)ccc1OS(=O)(=O)c1ccc(C)cc1	PLK1 PBD inh inconclusive, G9a block inconclusive
O=C1CCC[C@H]2c3[nH]c4ccccc4c3CCN12	none (no result: BAZ2B inh, G9a block)
O=C(Oc1cccc(C(=S)N2CCOCC2)c1)c1ccc([N+](=O)[O-])cc1[N+](=O)[O-]	BAZ2B inh inconclusive, PLK1 PBD inh inconclusive, G9a block 25µM, HP1b binding inh inconclusive
CCNc1ncc2nc(-c3cc(F)cc(F)c3)c(=O)n(C3CC3)c2n1	none (no result: BAZ2B inh, PLK1 PBD inh, JMJD2A Tudor, HP1b binding inh, PI5P4Ka inh)
O=C(O)C1Cc2ccccc2CN1S(=O)(=O)/C=C/c1ccccc1 (centres undefined)	BAZ2B inh 79µM, G9a block 14µM
NS(=O)(=O)c1ccc(Sc2ccccn2)c([N+](=O)[O-])c1	none
Cc1ccn2c(NC3CCCC3)c(-c3ccccn3)nc2c1	BAZ2B inh 50µM, G9a block inconclusive, JMJD2A Tudor 50µM
CCOC(=O)N1CCN(C(=O)CSc2nnc(Cc3cccn3C)n2CCc2ccccc2)CC1	G9a block inconclusive (no result: PI5P4Ka inh)
O=C(CSc1nnc(C2CC2)n1Cc1ccccc1)c1ccc(S(=O)(=O)N2CCOCC2)cc1	G9a block 3.2µM
Oc1ccccc1C=NNC(=S)Nc1ccc(F)cc1	JMJD2A Tudor 56µM, PI5P4Ka inh inconclusive (no result: BAZ2B inh, G9a block)
O=C(CNCCc1ccccc1)N1CCc2ccccc2C1	BAZ2B inh 50µM, G9a block 22µM, JMJD2A Tudor 3.2µM, HP1b binding inh inconclusive
Cc1[nH]c2ccccc2c1C(=O)C(C)OC(=O)c1ccccc1NCCO (centres undefined)	G9a block 45µM
O=C1NC[C@@H](c2ccccc2)OC(=O)[C@@H](Cc2ccc(F)cc2)C/C=C\C[C@@H]1CC(=O)N(CCO)Cc1ccccc1	none (no result: BAZ2B inh, G9a block)
CN(Cc1ccccc1)C1CC(=O)N(c2ccc(C(=O)O)cc2)C1=O (centres undefined)	G9a block 3.5µM (no result: PI5P4Ka inh)
COc1ccc(N(CC(=O)Nc2ccc(F)c(F)c2)S(=O)(=O)c2c(C)n[nH]c2C)cc1	none
Cc1ccc(OCC(=O)NC(=S)Nc2cccc(NC(=O)c3ccc(Cl)cc3Cl)c2)cc1	none
CC1=C/C(=N\N=C2\NC(=O)C(CC(=O)Nc3ccccc3)S2)CC(C)(C)C1 (centres undefined)	PLK1 PBD inh 24µM, JMJD2A Tudor inconclusive
CCCCn1c(N)c(N(CCC(C)C)C(=O)C2=NN(c3cc(C)ccc3C)C(=O)CC2)c(=O)[nH]c1=O	G9a block 40µM
Clc1ccc(-c2c[n+]3c(n2-c2ccccc2)SCC3)cc1	G9a block 56µM
COCC(=O)Nc1nnc(-c2cccs2)s1	PLK1 PBD inh inconclusive, G9a block 45µM
COCCCn1c(=O)c2sccc2n2c(CCCC(=O)Nc3cccc(OC)c3)nnc12	none (no result: PLK1 PBD inh, PI5P4Ka inh)
O=C1C2C(C(=O)N1CC1CCCO1)C1C=CC2C12CC2 (centres undefined)	none
O=C1NC(=O)/C(=C\c2ccccc2OCc2ccc([N+](=O)[O-])cc2)N1	PLK1 PBD inh 24µM, JMJD2A Tudor inconclusive
O=S(=O)(c1cccnc1)N1CCN(c2nc(-c3cccs3)nc3ccccc23)CC1	none (no result: BAZ2B inh, PLK1 PBD inh, G9a block, PI5P4Ka inh)
Cc1ccc(NC(=O)NC2CCCCCCC2)cc1	none (no result: G9a block)
COc1ccccc1-c1cc(C(=O)Nc2sc3c(c2C#N)CCCC3)no1	G9a block 3.2µM, HP1b binding inh inconclusive (no result: PLK1 PBD inh, PI5P4Ka inh)
CCN(C(=O)COC(=O)c1ccc(C=O)cc1)c1c(N)n(Cc2ccccc2)c(=O)[nH]c1=O	none
O=C(NCc1ccc2c(c1)OCO2)c1cccc([N+](=O)[O-])c1	none
COc1ccccc1CCNC(=O)C(=O)NCC1OCCN1S(=O)(=O)c1ccc([N+](=O)[O-])cc1 (centres undefined)	none
CCNc1nnc(SCC(=O)NC2CCCCCC2)s1	G9a block 3.5µM
O=C(NC1CCCCC1)N1CCc2ccccc2C1	none
Cc1ccc2c(c1)-c1ccccc1S(=O)(=O)N2	none
Cc1ccc(/C([O-])=C(/C(=S)NCc2ccc3c(c2)OCO3)[n+]2ccc(N(C)C)cc2)c(C)c1	BAZ2B inh inconclusive, PLK1 PBD inh inconclusive, G9a block 50µM, JMJD2A Tudor inconclusive
CC1CCc2[nH]c3ccc(C(=O)N(C)CC(=O)Nc4ccc(F)cc4)cc3c2C1 (centres undefined)	BAZ2B inh inconclusive, G9a block inconclusive, JMJD2A Tudor inconclusive, HP1b binding inh inconclusive
CC(=O)NC1(C(F)(F)F)C(=O)Nc2c1c(=O)[nH]c(=O)n2Cc1ccco1 (centres undefined)	none

Screening data from PubChem BioAssay.
